Results filed as inconclusive are left out. Calls of active or inactive are those of the source. Unless noted, the call rests on the fitted dose curve; in most records, active means well fitted curve in the direction sought with a large enough effect in the repeat runs; inconclusive means weak or mixed curves; inactive means no such curve, though single readings can be large; an effect the other way counts as inactive or inconclusive.
What was measured:
[1] = qHTS assay to identify small molecule agonists of the hypoxia (HIF-1) signaling pathway - cell viability counter screen (AID 1224844; calls by dose curve; further: nearly all actives have a fitted effect of over 50% in size)
Procedure, shortened: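 In this counter screen, HRE-bla ME-180 cell viability after 17 hrs of compound exposure at 37C was read by CellTiter-Glo luminescence, multiplexed with the beta-lactamase reporter measurement.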

[2] = qHTS assay to identify small molecule agonists of H2AX (AID 1224845; active means well fitted activation curve with a large enough effect in the signal ratio in the repeat runs, not every such curve was filed as active; the % refers to the signal ratio)
Procedure, shortened: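 Phospho-H2AX Ser139 measured by HTRF (ex 320 nm; em 665 and 620 nm) after 24 hr antibody incubation. Compounds, 15 concentrations, 0.76% DMSO, were applied to CHO-K1 cells for 3hr at 37C before lysis.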

[3] = qHTS assay to identify small molecule agonists of the hypoxia (HIF-1) signaling pathway (AID 1224846; active means well fitted activation curve with a large enough effect in the signal ratio in the repeat runs, not every such curve was filed as active; the % refers to the signal ratio)
Procedure, shortened: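 ME-180 HRE-bla reporter cells; compounds in DMSO, 17 h at 37C; read-out beta-lactamase via CCF4-AM FRET.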

[4] = qHTS assay to identify small molecule agonists of H2AX - cell viability counter screen (AID 1224847; calls by dose curve;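 further: wild-type CHO-K1 cells; top concentration of the series differs between compounds; nearly all actives have a fitted effect of over 30% in size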)
Procedure, shortened: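 After overnight plating of 1000 CHO-K1 cells per well, a 15-concentration compound series was applied for 3 hr at 37C. Luminescence from CellTiter-Glo, read following 30 min at room temperature, reflected cell viability.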

[5] = qHTS RealTime-Glo MT Cell Viability Assay in HepG2 cells - 24 hour (AID 1224867); further: nearly all actives have a fitted effect of over 50% in size
Procedure, shortened: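 Viability was tracked continuously by NanoLuc luminescence from prosubstrate reduced by living HepG2 cells, at successive time points over 40 h of compound exposure. Cells with reagent were preincubated 5 h at 37 °C before compound addition.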

[6] = qHTS RealTime-Glo MT Cell Viability Assay in HEK293 cells - 32 hour (AID 1224868); further: top concentration of the series differs between compounds; nearly all actives have a fitted effect of over 50% in size
Procedure, shortened: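 Viability tracked continuously by luminescence as live cells reduce a prosubstrate for NanoLuc; HEK293 cells preincubated 5 h, compound-treated at 37 C, and read at 0, 8, 16, 24, 32 and 40 h.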

[7] = A CellTox Green Cytotoxicity Assay to monitor cytotoxicity in HEK293 cells - 0 hour (AID 1224869); further: nearly all actives have a fitted effect of over 50% in size
Procedure, shortened: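 Real-time, in one plate: 600 HEK293 cells/well with dead-cell DNA dye, pinned compound after 5 h, 37 C incubation over 40 h; viable cells give no appreciable fluorescence.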

[8] = qHTS RealTime-Glo MT Cell Viability Assay in HepG2 cells - 40 hour (AID 1224870); further: nearly all actives have a fitted effect of over 50% in size
Procedure, shortened: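 Real-time viability: cells seeded at 600 per well together with NanoLuc and cell-permeant prosubstrate, compounds added after 5 h incubation. Luminescence tracked at 0, 8, 16, 24, 32 and 40 h of exposure.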

Measured: Potency

C[C@]1(O)CC[C@H]2[C@@H]3CCC4=CC(=O)CC[C@]4(C)[C@@]3(F)[C@@H](O)C[C@@]21C
inactive: [1] | [2] | [3] | [4] | [5] | [6] | [7] | [8]

CC(N)=S
inactive: [1] | [2] | [3] | [4] | [5] | [6] | [7] | [8]

CCOP(=O)(N=C1SCCS1)OCC
inactive: [1] | [2] | [3] | [4] | [5] | [6] | [7] | [8]

COc1ncc(F)c2nc(S(=O)(=O)Nc3c(F)cccc3F)nn12
inactive: [1] | [2] | [3] | [4] | [5] | [6] | [7] | [8]

O=C(O)c1ccc2[nH]cc(CCCCN3CC=C(c4ccccc4)CC3)c2c1
inactive: [1] | [2] | [3] | [4] | [5] | [6] | [7] | [8]

OC(c1ccc(F)cc1)(c1cncnc1)c1ccccc1Cl (stereo not drawn)
inactive: [1] | [2] | [3] | [4] | [5] | [6] | [7] | [8]

COc1cc2c(cc1OC)[C@@]13CCN4CC5=CCO[C@H]6CC(=O)N2[C@H]1[C@H]6[C@H]5C[C@H]43
inactive: [1] | [2] | [3] | [4] | [5] | [6] | [7] | [8]

O=NN1CCCCC1
inactive: [1] | [2] | [3] | [4] | [5] | [6] | [7] | [8]

O=C(N[C@H]1CN2CCC1CC2)c1cc2ccoc2cn1
inactive: [1] | [2] | [3] | [4] | [5] | [6] | [7] | [8]

ClC(Cl)(Cl)C(Cl)(Cl)Cl
inactive: [1] | [2] | [3] | [4] | [5] | [6] | [7] | [8]

O=C(NCO)NCO
inactive: [1] | [2] | [3] | [4] | [5] | [6] | [7] | [8]

CCN(CC)c1nc(C)cc(OP(=S)(OC)OC)n1
inactive: [1] | [2] | [3] | [4] | [5] | [6] | [7] | [8]

BrCCCCCCBr
inactive: [1] | [2] | [3] | [4] | [5] | [6] | [7] | [8]

ClC(Cl)Br
inactive: [1] | [2] | [3] | [4] | [5] | [6] | [7] | [8]

Oc1c(Cl)cccc1Cl
inactive: [1] | [2] | [3] | [4] | [5] | [6] | [7] | [8]

Nc1cc2c3c(c1)C(c1ccccc1)=N[C@@H](NC(=O)c1cccnc1)C(=O)N3CC2
inactive: [1] | [2] | [3] | [4] | [5] | [6] | [7] | [8]

CC(CCc1ccccc1)NC(C)C(O)c1ccc(O)cc1 (stereo not drawn)
inactive: [1] | [2] | [3] | [4] | [5] | [6] | [7] | [8]

CCCSC(=O)N(CCC)CCC
inactive: [1] | [2] | [3] | [4] | [5] | [6] | [7] | [8]

Cc1ncsc1CCCl
inactive: [1] | [2] | [3] | [4] | [5] | [6] | [7] | [8]

CC(C)[N+](=O)[O-]
inactive: [1] | [2] | [3] | [4] | [5] | [6] | [7] | [8]

NC1=NC(=O)C(c2ccccc2)O1 (stereo not drawn)
inactive: [1] | [2] | [3] | [4] | [5] | [6] | [7] | [8]

CCOP(=O)(OCC)OP(=O)(OCC)OCC
inactive: [1] | [2] | [3] | [4] | [5] | [6] | [7] | [8]

Nc1cnn(-c2ccccc2)c(=O)c1Cl
inactive: [1] | [2] | [3] | [4] | [5] | [6] | [7] | [8]

CCCSC(=O)Cl
inactive: [1] | [2] | [3] | [4] | [5] | [6] | [7] | [8]

CC(C(=O)c1ccccc1)N(C)C (stereo not drawn)
inactive: [1] | [2] | [3] | [4] | [5] | [6] | [7] | [8]

CC1(C)CON(Cc2ccccc2Cl)C1=O
inactive: [1] | [2] | [3] | [4] | [5] | [6] | [7] | [8]

ClCC(Cl)Cl
inactive: [1] | [2] | [3] | [4] | [5] | [6] | [7] | [8]

CCCCP(CCCC)CCCC
inactive: [1] | [2] | [3] | [4] | [5] | [6] | [7] | [8]

CC(C=O)Cc1ccc2c(c1)OCO2 (stereo not drawn)
inactive: [1] | [2] | [3] | [4] | [5] | [6] | [7] | [8]

CC1CN1P(=O)(N1CC1C)N1CC1C (stereo not drawn)
inactive: [1] | [2] | [3] | [4] | [5] | [6] | [7] | [8]

COC(=O)c1ccccc1S(=O)(=O)NC(=O)Nc1nc(C)cc(C)n1
inactive: [1] | [2] | [3] | [4] | [5] | [6] | [7] | [8]

O=C(Oc1ccc(Br)cc1)N1CCN2CCC1CC2
inactive: [1] | [2] | [3] | [4] | [5] | [6] | [7] | [8]

COC(C)(C)C
inactive: [1] | [2] | [3] | [4] | [5] | [6] | [7] | [8]

CCC(=O)C(CCN(C)C)(c1ccccc1)c1ccccc1
inactive: [1] | [2] | [3] | [4] | [5] | [6] | [8]

O=C1OC(c2ccc(O)c(S(=O)(=O)O)c2)(c2ccc(O)c(S(=O)(=O)O)c2)c2c(Br)c(Br)c(Br)c(Br)c21
inactive: [1] | [2] | [3] | [4] | [5] | [6] | [8]

COc1cc(OC)nc(NC(=O)NS(=O)(=O)c2ncccc2C(=O)N(C)C)n1
inactive: [1] | [2] | [3] | [4] | [5] | [6] | [7] | [8]

COC(=O)C(c1ccccc1)C1CCCCN1 (stereo not drawn)
inactive: [1] | [2] | [3] | [4] | [5] | [6] | [8]

N#CC(O)c1ccccc1 (stereo not drawn)
inactive: [1] | [2] | [3] | [4] | [5] | [6] | [7] | [8]

CN1C[C@@H](NS(=O)(=O)N(C)C)C[C@@H]2c3cccc4c3c(cn4C)C[C@H]21
inactive: [1] | [2] | [3] | [4] | [5] | [6] | [7] | [8]

Cc1coc2c1CCC(C)C2 (stereo not drawn)
inactive: [1] | [2] | [3] | [4] | [5] | [6] | [8]

N#CCCC#N
inactive: [1] | [2] | [3] | [4] | [5] | [6] | [8]
